Assay results published in PubChem BioAssay AID588719 (Southern Research Specialized Biocontainment Screening …, 2011).
The whole screen tested about 1,500 compounds, of which about 920 (61%) were called active. So high a share suggests a set chosen from earlier hits. The list shows a part of the results. Measured potencies and affinities stand elsewhere. Values without a mark were called inactive. How the calls were made is not given here.

Assay: Vero 76 cell cytotoxicity, dose response, cytotoxicity control for VEEV inhibitor project (AID 588719)
Details: Vero 76 cells viability, cytotoxicity counter-screen; series mostly up to 25 µM; viability: at the top concentration

SMILES	viability [%]
Cc1ccc([C@H]2C[C@@H](O)[C@H](n3cc(COC(=O)c4ccccc4)nn3)CN2CC2CCCCC2)cc1	75.4
COc1ccc(CN(C)[C@H]2C[C@H]3c4[nH]c5ccccc5c4CCN3C[C@H]2[C@H](C)O)cc1	70.5
CC(C)Oc1ccccc1-c1cc(C(=O)N/N=C/c2cccnc2)c2ccccc2n1	84.6
Cc1cc(N/N=C/c2ccc3c(c2)OCO3)nc2ccccc12	78.2
CC(=O)Nc1ccc(CCNC(=O)c2ccc3ccccc3c2O)cc1	86.4
CCCc1ccc(-c2cc(C(=O)NCCc3ccc(S(N)(=O)=O)cc3)c3ccccc3n2)cc1	85
CCOC(=O)c1ccc(-c2ccc(/C=N/NC(=O)c3cncc(Br)c3)o2)cc1	83.8
CN(C)c1nc(OCCOC(=O)COc2ccc(Cl)cc2Cl)nc(N(C)C)n1	91.9
COc1ccc(CCNC(=O)c2cc3c(=O)n4cccc(C)c4nc3n(CCCN3CCOCC3)c2=N)cc1	88.7
O=C(CCNC(=O)c1ccc(Cl)cc1)NC1CCCc2ccccc21 (stereo unspecified)	73.9
CCOc1ccccc1N1CCN(Cc2cn[nH]c2-c2ccc(F)cc2)CC1	75.2
COc1cccc2sc(N(CCCN(C)C)C(=O)c3ccc(S(=O)(=O)N4CCCc5ccccc54)cc3)nc12	72.7
Cc1nc(SCC(=O)Nc2ccccc2Cl)c2c(C)c(C)sc2n1	98.1
CN(C)CC(O)COc1ccc(C(C)(C)c2ccc(OCC(O)CN(C)C)cc2)cc1 (stereo unspecified)	75.6
Cc1ccc(CCNc2ccc3ccccc3c2)cn1	88.9
CC(C)Cc1nc2oc3c(NCC(C)O)ncnc3c2c2c1CCCC2 (stereo unspecified)	91.7
Cc1cc(C(C)(C)C)cc(C)c1CCNC(=O)c1ccc[n+]([O-])c1	79.1
CCN(CC(=O)Nc1ccc(NC(C)=O)cc1)C(=O)c1cc2c(s1)CCCC2	88.5
CCOC(=O)c1ccccc1NC(=O)CSc1nc2ccccc2c(=O)n1CCCN1CCOCC1	76
CCOC(=O)Cn1c(-c2nonc2NC(=O)c2ccccc2F)nc2ccccc21	59.9
S=c1[nH]nc(-c2ccccn2)n1/N=C/c1ccc(-c2ccccc2Cl)o1	90.6
CCOc1ccc(CCNC(=O)CCc2nc3ccccc3[nH]2)cc1OCC	96.8
COc1ccc(CCNC(=O)c2cc3c(=O)n4ccccc4nc3n(Cc3ccco3)c2=N)cc1OC	87.9
COc1ccc([C@H]2C[C@H](n3cc(-c4ccc(F)cc4)nn3)[C@@H](O)CN2C(=O)C2CCCCC2)cc1	78.2
COc1ccc(C2c3[nH]c4ccccc4c3CCN2Cc2ccoc2)c(F)c1 (stereo unspecified)	73.6
Fc1ccc(C2c3[nH]c4ccccc4c3CCN2Cc2cccn2-c2ncccn2)cc1 (stereo unspecified)	71.8

SMILES	viability [%]
O=C(CCNC(=O)c1ccc(Br)cc1)NC1CCCc2ccccc21 (stereo unspecified)	76.6
CN1CCC(N(C)S(=O)(=O)c2ccc(NC(=O)COc3ccc(Cl)cc3)cc2)CC1	76.2
CCN1CCN(c2sc(S(C)(=O)=O)nc2S(=O)(=O)c2ccc(C)cc2)CC1	72
O=C1[C@H]2[C@@H](c3ccccc3)N[C@]3(CCCN(Cc4ccc(Br)cc4)C3=O)[C@H]2C(=O)N1Cc1ccccc1	71
CCOC(=O)NC(C(Cl)(Cl)Cl)S(=O)(=O)c1ccccc1 (stereo unspecified)	93.7
Nc1ccc2nc(-c3cccc(-c4nc5ccc(N)cc5[nH]4)c3)[nH]c2c1	97.4
O=C(COC(=O)Cc1ccc(S(=O)(=O)N2CCOCC2)s1)Nc1ccccc1Cl	93.2
O=C(COC(=O)c1ccc(Br)o1)Nc1cccc(S(=O)(=O)N2CCOCC2)c1	102
CC1(C)CC2(OC2c2ccccc2[N+](=O)[O-])C(=O)c2ccccc21 (stereo unspecified)	84
[O-][n+]1c(/C=C/c2ccccc2)ccc2ccccc21	70.4
CCOC(=O)C(=Cc1ccc(-n2ccnc2)cc1)C(=O)OCC	70.7
CCOC(=O)C(=Cc1ccc(-c2ccsc2C(=O)OC)o1)C(=O)OCC	77.6
O=C(O)C1CCN(C(=O)c2cc(F)cc3c2OCOC3)CC1	93
O=C(O)C1CC=CCC1C(=O)Nc1ccc(S(=O)(=O)N2CCCc3ccccc32)cc1 (stereo unspecified)	83.6
Cc1ccc2c(c1)CCCN2S(=O)(=O)c1cccc(C(=O)Nc2ccccc2C(=O)O)c1	76.5
Cc1cc2c(c(/C=C/C(=O)c3ccccc3)c1)OC1(C=C2)Oc2ccccc2C(=O)N1C (stereo unspecified)	73.6
CN(C)CCNC(=O)c1onc(CSc2ccc(F)c(F)c2)c1C(=O)NCCN(C)C	87.3
O=C(Oc1ccc2ccccc2c1Cl)N1CCCC1	81.7
C=CCn1c(SCC(=O)NC23CC4CC(CC(C4)C2)C3)nc(O)cc1=O	99.3
O=C(NCc1cccnc1)c1ccc(NS(=O)(=O)c2cccc([N+](=O)[O-])c2)cc1	102
Fc1ccccc1CSc1ncnc2c1ncn2C1CCCO1 (stereo unspecified)	71.9
N#C/C(=C\c1c(Oc2ccccc2Cl)nc2ccccn2c1=O)C(=O)NC1CCS(=O)(=O)C1 (stereo unspecified)	96.4
COc1cccc2c1C(=O)c1c(O)c3c(c(O)c1C2=O)C[C@@](O)(C(=O)CO)C[C@@H]3OC1CC(N)C(O)C(C)O1 (stereo partly specified)	55.7
Cc1cccc(CS(=O)(=O)c2ncc(Cl)c(C(=O)Nc3ccc(F)cc3)n2)c1	91.9
c1ccc2c3c([nH]c2c1)C1(CCNCC1)NCC3	84.9
